The values that follow come from publication PMC7862700, “An all-to-all approach to the identification of sequence-specific readers for epigenetic DNA modifications on cytosine”.

Common to all, as to assay: DAPPL (digital affinity profiling via proximity ligation, sequencing); 10 mM Tris-HCl pH 7.5, 50 mM NaCl, 1 mM DTT, 4% glycerol, room temperature, 30 min; GST-TFs on glutathione beads, 16-mer random dsDNA library, 0.1% formaldehyde crosslink after washing; high values mean tight binding
One assay deals with T1, FEV (Homo sapiens, UniProt Q99581 1-238).
T1 sequence: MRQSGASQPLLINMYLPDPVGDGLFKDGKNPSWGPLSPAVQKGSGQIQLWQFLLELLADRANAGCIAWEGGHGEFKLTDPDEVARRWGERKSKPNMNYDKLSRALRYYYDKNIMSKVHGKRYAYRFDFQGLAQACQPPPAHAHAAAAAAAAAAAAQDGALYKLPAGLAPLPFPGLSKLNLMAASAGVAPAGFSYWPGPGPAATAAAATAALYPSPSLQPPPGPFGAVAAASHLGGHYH
The settings on record: protein: recombinant; tags: N-terminal GST; dsDNA, one strand shown. In a few lines: (§1)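 Sequencing on an Illumina NextSeq500 followed washing, crosslinking with 0.1% formaldehyde, proximity ligation (BsaI/T4 ligase, 1 h, 37 °C) and PCR amplification of pools that had been incubated for 30 min at room temperature with 200 nmole of a random double-stranded 16-mer DNA library in Tris/NaCl/DTT/glycerol buffer. Each pool held DNA-barcoded human transcription factors, expressed in yeast as GST fusions and captured on glutathione beads, plus a tag-only sample. Binding signal is a hexamer's read frequency for a factor divided by its frequency in the tag-only sample.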

In the next assay the target is ETV5 (Homo sapiens, UniProt P41161 1-510). The settings on record: protein: recombinant; tags: N-terminal GST; dsDNA, one strand shown. Summed up:
as §1

The target of another assay is HSF1 (Homo sapiens, UniProt Q00613 1-529). The settings on record: protein: recombinant; tags: N-terminal GST; chain copies: 3; dsDNA, one strand shown. In a few lines: as §1
Another assay concerns the target T2, SPIC (Homo sapiens, UniProt Q8N5J4 1-248).
T2 sequence: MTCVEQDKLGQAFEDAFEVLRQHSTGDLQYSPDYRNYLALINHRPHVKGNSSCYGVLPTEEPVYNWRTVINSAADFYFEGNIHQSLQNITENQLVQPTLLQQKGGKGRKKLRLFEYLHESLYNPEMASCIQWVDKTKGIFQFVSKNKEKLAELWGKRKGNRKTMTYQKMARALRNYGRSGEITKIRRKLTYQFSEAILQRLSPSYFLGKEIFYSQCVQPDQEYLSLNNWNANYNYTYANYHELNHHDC
The settings on record: protein: recombinant; tags: N-terminal GST; dsDNA, one strand shown. In a few lines:
as §1

Another assay addresses ELF4 (Homo sapiens, UniProt Q99607 1-663). As to conditions: protein: recombinant; tags: N-terminal GST; dsDNA, one strand shown. In a few lines: as §1
In another assay the target is T3, ELK4 (Homo sapiens, UniProt P28324-2 1-405).
T3 sequence: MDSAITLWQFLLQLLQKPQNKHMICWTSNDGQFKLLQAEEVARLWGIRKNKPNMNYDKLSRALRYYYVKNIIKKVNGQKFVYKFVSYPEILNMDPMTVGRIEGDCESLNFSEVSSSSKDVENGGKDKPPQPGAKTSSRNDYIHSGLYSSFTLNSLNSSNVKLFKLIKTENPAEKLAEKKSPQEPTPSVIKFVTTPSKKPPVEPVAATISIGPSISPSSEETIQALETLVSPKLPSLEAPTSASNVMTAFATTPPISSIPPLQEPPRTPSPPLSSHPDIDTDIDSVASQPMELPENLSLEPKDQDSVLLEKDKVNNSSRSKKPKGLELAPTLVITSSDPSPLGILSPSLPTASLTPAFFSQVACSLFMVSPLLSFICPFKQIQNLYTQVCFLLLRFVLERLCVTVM
As to conditions: protein: recombinant; tags: N-terminal GST; dsDNA, one strand shown. In a few lines:
as §1

A further assay has as its target T4, ETV2 (Homo sapiens, UniProt O00321 1-342).
T4 sequence: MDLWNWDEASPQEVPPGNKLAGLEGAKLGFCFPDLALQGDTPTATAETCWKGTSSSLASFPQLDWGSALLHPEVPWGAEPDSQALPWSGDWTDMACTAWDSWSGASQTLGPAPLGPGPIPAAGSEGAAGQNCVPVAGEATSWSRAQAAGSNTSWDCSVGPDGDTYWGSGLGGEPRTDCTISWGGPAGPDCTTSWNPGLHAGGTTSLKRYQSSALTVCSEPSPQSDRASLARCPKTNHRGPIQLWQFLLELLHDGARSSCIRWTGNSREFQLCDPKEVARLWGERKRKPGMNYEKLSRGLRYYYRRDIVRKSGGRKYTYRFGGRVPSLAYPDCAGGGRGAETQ
The settings on record: protein: recombinant; tags: N-terminal GST; dsDNA, one strand shown. Summed up:
as §1

A further assay has as its target T5, ELF3 (Homo sapiens, UniProt P78545 1-371).
T5 sequence: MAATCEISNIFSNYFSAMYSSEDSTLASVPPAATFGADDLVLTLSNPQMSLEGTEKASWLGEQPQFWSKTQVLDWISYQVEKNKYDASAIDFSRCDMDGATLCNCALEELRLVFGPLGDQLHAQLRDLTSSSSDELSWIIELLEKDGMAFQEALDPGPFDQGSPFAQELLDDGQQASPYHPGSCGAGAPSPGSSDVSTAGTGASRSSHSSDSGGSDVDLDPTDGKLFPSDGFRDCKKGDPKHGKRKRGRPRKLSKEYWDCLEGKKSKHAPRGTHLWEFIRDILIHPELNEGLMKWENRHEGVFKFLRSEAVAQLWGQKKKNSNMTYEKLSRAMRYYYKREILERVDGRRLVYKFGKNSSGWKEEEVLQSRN
The settings on record: protein: recombinant; tags: N-terminal GST; dsDNA, one strand shown. Summed up: as §1

Another assay deals with CRX (Homo sapiens, UniProt O43186 1-299). As to conditions: protein: recombinant; tags: N-terminal GST; dsDNA, one strand shown. Summed up:
as §1

A further assay concerns the target ETV1 (Homo sapiens, UniProt P50549 1-477). The settings on record: protein: recombinant; tags: N-terminal GST; dsDNA, one strand shown. In a few lines: as §1
The target of a further assay is T6, ERF (Homo sapiens, UniProt P50548 1-548).
T6 sequence: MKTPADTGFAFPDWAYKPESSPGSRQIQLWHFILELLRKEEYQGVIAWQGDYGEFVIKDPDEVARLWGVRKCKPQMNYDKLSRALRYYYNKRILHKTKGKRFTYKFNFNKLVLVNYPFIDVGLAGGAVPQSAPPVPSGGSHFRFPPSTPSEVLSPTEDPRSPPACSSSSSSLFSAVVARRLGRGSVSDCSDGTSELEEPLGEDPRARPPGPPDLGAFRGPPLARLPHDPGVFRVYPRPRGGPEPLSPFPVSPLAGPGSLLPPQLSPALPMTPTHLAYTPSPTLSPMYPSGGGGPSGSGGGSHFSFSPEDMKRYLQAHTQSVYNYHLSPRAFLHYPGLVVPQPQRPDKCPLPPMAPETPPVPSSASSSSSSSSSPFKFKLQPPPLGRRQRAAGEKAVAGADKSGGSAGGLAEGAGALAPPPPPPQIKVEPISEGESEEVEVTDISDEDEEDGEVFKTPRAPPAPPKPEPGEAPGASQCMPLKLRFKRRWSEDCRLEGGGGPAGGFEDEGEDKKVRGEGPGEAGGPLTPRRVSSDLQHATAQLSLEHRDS
As to conditions: protein: recombinant; tags: N-terminal GST; dsDNA, one strand shown. In a few lines: as §1

The target of the next assay is T7, ETV3L (Homo sapiens, UniProt Q6ZN32 1-361).
T7 sequence: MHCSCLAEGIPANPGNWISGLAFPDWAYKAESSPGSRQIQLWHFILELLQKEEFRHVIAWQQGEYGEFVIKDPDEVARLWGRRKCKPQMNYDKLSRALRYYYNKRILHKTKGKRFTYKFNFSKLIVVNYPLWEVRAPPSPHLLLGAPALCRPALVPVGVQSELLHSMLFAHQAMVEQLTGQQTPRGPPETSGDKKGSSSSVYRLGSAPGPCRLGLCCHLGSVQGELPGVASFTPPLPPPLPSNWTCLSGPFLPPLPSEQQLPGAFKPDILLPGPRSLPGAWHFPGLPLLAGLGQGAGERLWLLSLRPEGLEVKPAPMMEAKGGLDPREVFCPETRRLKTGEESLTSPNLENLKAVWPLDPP
The settings on record: protein: recombinant; tags: N-terminal GST; dsDNA, one strand shown. Summed up: as §1

A further assay addresses T8, ETS2 (Homo sapiens, UniProt P15036 1-469).
T8 sequence: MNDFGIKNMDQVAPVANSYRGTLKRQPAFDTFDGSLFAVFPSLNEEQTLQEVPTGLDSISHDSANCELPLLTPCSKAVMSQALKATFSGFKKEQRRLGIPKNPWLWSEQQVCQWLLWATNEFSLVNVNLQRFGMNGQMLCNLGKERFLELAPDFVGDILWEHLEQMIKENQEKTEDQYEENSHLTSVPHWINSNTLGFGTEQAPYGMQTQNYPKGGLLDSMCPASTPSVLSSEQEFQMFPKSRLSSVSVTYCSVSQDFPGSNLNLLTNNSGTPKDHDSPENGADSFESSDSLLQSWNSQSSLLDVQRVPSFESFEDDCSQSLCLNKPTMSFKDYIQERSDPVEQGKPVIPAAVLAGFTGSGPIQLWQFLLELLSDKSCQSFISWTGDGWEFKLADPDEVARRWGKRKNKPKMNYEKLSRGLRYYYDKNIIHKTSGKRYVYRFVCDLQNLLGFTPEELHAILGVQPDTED
The settings on record: protein: recombinant; tags: N-terminal GST; dsDNA, one strand shown. Summed up: as §1

Another assay deals with T9, SPDEF (Homo sapiens, UniProt O95238 1-335).
T9 sequence: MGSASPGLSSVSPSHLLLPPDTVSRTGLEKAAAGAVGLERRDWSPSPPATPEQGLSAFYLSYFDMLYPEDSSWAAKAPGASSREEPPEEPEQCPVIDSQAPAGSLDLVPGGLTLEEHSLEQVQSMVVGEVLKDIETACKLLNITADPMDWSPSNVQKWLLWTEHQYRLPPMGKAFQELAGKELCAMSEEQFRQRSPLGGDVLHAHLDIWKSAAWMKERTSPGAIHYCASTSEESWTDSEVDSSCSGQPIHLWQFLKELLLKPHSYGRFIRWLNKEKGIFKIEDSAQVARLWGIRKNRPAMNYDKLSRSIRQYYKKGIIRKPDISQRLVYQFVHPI
As to conditions: protein: recombinant; tags: N-terminal GST; dsDNA, one strand shown. In a few lines:
as §1

The target in a further assay is T10, ETV7 (Homo sapiens, UniProt Q9Y603 1-341).
T10 sequence: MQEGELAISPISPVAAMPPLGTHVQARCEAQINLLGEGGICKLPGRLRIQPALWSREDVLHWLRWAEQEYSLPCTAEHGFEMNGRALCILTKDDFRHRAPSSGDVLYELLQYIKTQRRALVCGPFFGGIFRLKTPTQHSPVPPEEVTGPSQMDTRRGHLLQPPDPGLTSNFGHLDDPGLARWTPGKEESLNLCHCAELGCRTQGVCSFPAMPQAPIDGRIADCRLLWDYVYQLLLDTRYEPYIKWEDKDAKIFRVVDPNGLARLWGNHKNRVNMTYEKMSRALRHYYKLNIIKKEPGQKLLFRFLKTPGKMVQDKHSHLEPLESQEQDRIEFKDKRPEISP
As to conditions: protein: recombinant; tags: N-terminal GST; dsDNA, one strand shown. Summed up: as §1

The next assay addresses T11, ELF5 (Homo sapiens, UniProt Q9UKW6-2 1-255).
T11 sequence: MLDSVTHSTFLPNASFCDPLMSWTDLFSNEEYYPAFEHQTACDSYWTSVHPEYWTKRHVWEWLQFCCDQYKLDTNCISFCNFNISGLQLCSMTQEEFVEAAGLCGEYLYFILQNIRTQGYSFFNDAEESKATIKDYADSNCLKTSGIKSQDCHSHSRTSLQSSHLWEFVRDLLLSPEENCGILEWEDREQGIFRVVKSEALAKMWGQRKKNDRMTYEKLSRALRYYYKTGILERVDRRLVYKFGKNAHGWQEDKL
As to conditions: protein: recombinant; tags: N-terminal GST; dsDNA, one strand shown. Summed up: as §1

The target of the next assay is T12, ETV3 (Homo sapiens, UniProt P41162-2 1-143).
T12 sequence: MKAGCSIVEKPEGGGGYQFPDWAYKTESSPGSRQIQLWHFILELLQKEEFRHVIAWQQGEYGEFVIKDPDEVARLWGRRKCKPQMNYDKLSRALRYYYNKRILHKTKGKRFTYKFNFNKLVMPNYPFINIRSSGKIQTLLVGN
As to conditions: protein: recombinant; tags: N-terminal GST; dsDNA, one strand shown. Summed up: as §1

The target in another assay is ETV6 (Homo sapiens, UniProt P41212 1-452). As to conditions: protein: recombinant; tags: N-terminal GST; dsDNA, one strand shown. In a few lines:
as §1

Sequence of ETV6 (P41212 whole entry): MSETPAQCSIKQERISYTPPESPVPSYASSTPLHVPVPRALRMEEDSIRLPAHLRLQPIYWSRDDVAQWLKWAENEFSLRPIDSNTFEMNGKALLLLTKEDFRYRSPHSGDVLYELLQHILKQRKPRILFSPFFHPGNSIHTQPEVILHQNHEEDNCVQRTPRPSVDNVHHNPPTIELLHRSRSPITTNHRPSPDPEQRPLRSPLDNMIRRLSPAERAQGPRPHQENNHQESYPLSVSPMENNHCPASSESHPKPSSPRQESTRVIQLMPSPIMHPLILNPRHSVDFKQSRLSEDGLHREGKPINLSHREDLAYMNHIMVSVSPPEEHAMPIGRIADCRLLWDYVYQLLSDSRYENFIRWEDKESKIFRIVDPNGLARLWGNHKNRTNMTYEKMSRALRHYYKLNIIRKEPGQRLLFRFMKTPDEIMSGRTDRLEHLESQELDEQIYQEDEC
Sequence of HSF1 (Q00613 whole entry): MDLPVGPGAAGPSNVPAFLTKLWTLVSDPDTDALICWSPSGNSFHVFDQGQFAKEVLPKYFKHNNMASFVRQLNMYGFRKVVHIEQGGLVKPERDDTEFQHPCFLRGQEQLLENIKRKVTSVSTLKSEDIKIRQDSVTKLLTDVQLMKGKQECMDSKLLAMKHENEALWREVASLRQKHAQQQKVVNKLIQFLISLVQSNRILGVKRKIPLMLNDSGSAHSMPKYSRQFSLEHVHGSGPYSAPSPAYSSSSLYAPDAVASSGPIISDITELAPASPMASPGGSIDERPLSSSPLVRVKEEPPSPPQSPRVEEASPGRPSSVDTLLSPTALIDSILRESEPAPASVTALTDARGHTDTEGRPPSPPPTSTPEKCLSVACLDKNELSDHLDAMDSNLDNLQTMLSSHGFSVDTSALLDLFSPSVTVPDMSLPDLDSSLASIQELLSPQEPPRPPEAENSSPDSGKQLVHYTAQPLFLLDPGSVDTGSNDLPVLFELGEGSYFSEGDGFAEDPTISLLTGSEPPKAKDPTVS
Sequence of ETV1 (P50549 whole entry): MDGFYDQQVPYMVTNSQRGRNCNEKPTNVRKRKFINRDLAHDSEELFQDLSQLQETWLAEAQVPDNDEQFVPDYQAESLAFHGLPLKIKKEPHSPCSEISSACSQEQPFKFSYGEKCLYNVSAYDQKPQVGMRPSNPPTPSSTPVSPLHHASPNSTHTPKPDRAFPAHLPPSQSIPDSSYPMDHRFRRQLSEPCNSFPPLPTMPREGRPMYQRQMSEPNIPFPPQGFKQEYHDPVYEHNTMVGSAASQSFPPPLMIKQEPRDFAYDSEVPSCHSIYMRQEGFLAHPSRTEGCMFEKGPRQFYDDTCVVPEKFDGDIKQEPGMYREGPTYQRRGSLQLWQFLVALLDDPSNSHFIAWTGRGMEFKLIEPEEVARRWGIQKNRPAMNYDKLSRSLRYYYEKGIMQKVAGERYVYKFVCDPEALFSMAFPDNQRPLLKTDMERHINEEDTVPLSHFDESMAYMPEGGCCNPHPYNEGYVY
Sequence of ETV5 (P41161 whole entry): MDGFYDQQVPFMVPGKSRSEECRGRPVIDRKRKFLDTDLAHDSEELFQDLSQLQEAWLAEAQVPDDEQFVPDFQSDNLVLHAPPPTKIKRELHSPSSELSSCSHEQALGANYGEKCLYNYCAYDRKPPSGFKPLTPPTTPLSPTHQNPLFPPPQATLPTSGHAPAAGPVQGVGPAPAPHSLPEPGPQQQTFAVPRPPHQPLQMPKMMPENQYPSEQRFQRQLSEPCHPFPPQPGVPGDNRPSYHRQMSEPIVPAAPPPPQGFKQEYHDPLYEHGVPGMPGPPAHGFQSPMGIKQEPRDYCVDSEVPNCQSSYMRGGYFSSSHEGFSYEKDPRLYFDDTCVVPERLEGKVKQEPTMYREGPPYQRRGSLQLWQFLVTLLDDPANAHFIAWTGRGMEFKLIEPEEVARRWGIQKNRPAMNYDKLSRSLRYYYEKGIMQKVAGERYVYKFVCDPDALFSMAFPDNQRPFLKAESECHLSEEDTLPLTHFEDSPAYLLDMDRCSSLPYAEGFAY
Sequence of ELF4 (Q99607 whole entry): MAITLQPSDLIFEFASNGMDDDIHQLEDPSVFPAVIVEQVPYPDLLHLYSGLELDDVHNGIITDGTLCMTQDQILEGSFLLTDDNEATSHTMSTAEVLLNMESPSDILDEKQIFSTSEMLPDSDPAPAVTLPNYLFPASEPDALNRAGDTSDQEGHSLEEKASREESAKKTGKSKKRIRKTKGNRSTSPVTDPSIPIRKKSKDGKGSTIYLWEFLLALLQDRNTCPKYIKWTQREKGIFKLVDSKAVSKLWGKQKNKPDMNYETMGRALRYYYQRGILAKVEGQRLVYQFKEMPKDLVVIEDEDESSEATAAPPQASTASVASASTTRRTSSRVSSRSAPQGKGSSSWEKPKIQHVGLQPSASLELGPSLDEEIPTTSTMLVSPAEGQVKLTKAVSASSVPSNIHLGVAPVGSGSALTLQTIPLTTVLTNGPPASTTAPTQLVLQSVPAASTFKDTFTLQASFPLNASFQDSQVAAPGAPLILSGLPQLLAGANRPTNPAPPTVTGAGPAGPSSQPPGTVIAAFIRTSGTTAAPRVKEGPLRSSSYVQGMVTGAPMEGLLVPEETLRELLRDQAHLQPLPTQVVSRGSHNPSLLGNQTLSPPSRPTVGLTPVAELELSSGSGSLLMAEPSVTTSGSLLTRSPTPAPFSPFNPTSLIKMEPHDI
Sequence of CRX (O43186 whole entry): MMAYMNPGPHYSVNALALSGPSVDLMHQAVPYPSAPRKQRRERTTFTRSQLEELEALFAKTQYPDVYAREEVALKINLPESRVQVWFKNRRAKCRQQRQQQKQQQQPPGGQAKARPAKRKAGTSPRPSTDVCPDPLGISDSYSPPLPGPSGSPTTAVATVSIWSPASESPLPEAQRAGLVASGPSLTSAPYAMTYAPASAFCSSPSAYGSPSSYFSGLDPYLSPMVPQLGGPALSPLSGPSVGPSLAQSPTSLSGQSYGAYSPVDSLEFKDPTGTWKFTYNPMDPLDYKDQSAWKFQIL

As for CTAATT, the binding signal is 1.35 fold enrichment (6-mer frequency, TF over GST control) in the assay with FEV; 1.28 fold enrichment (6-mer frequency, TF over GST control) in the assay with ETV5; 1.47 fold enrichment (6-mer frequency, TF over GST control) with HSF1; 1.46 fold enrichment (6-mer frequency, TF over GST control) in the assay with SPIC; 1.38 fold enrichment (6-mer frequency, TF over GST control) in the assay with ELF4; 1.27 fold enrichment (6-mer frequency, TF over GST control) with ELK4. Besides, the binding signal was 1.57 fold enrichment (6-mer frequency, TF over GST control) with ETV2; 1.48 fold enrichment (6-mer frequency, TF over GST control) with ELF3; 2.09 fold enrichment (6-mer frequency, TF over GST control) with CRX; 1.26 fold enrichment (6-mer frequency, TF over GST control) with ETV1; 1.27 fold enrichment (6-mer frequency, TF over GST control) with ERF; 1.23 fold enrichment (6-mer frequency, TF over GST control) with ETV3L. Besides, the binding signal with ETS2 was 1.37 fold enrichment (6-mer frequency, TF over GST control); with SPDEF it was 1.17 fold enrichment (6-mer frequency, TF over GST control); in the assay with ETV7, 1.23 fold enrichment (6-mer frequency, TF over GST control); in the assay with ELF5 it was 1.22 fold enrichment (6-mer frequency, TF over GST control); with ETV3 it was 1.19 fold enrichment (6-mer frequency, TF over GST control); in the assay with ETV6, 1.33 fold enrichment (6-mer frequency, TF over GST control).
